Source: PubChem BioAssay (National Center for Advancing Translational Sciences (NCATS))
This is a sample that favours compounds with a hit; in the whole collection about 18% have one here.
DT40 TDP1 no CPT – qHTS for Inhibitors of human tyrosyl-DNA phosphodiesterase 1 (TDP1): qHTS in cells in absence of CPT; DT40 Tdp1-/- hTDP1 cells, no CPT, ATP luminescence, 48 h; Potency, µM (top dose mostly 46.2 µM), for inactives: at the top dose activity change, negative = growth inhibition, usual class: inhibitors; actives 15% (n = 420,000); AID 686978, 2013; also: potency is read from the fitted curve at half-maximal effect; nearly all actives have a fitted effect of over 55% in size
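Camptothecin absent (DMSO only). Human TDP1-complemented DT40 knockout cells, 400 cells/well, 37 °C for minimum 48 hr; ATP measured via CellTiter-Glo, 30 min dark incubation, luminescence.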
IL-1B inflam inh – inhibitors of inflammasome signaling (IL-1 beta secretion). actives 4.7% (n = 360,000). activity change, % at 57.5 µM. THP-1 LPS/ATP IL-1B secretion, AlphaLISA, 16 h; hits give low values. AID 743279; in the data active = activity change below about -50%; inconclusive = mostly about -30% to -49%
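THP-1 cells pretreated 1 hr with compounds (up to 57.5 uM final), then stimulated with LPS (250 ng/mL final) plus ATP (1.25 mM final); secreted IL-1B measured by AlphaLISA after 16 hr, decreased signal indicating inhibition.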
RORg inh – ROR gamma (mouse) transcription inhibition | P51450 | Drosophila S2 Gal4-RORgamma UAS-luciferase reporter, 20 h | Potency, µM (highest dose often 53.6 µM), inactives show at the highest dose activity change, negative = inhibition, actives largely listed as inhibitors | actives 5.4% (n = 310,000) | AID 2551; also: potency is read from the fitted curve at half-maximal effect; nearly all actives have a fitted effect of over 60% in size
Target sequence (P51450 whole entry, looked up, the tested form may be a part): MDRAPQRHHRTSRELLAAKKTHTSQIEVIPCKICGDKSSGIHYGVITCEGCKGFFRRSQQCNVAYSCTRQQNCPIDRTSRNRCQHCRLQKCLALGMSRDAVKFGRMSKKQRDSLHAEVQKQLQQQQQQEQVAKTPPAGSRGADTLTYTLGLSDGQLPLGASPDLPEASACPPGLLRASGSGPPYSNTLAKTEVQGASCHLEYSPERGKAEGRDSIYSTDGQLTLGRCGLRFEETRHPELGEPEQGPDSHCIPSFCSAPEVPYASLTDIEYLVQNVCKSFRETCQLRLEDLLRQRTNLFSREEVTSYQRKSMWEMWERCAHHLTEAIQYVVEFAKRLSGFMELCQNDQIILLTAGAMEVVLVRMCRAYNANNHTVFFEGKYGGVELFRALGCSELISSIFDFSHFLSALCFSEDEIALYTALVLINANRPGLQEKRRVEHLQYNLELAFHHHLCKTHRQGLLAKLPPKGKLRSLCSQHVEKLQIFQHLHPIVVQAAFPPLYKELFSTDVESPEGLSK
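Read-out: Photinus luciferase luminescence; inhibitors lower reporter signal. Insect Schneider cells with Gal4-ROR gamma fusion under metallothionein promoter, UAS reporter; 700 uM final copper sulfate induction, 20 hr, ambient temperature.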
VP16 counter – counter-screen for ROR gamma inhibitors: Gal4-VP16 reporter | Potency, µM (top dose mostly 53.6 µM), for inactives: at the top dose activity, negative = inhibition, actives largely listed as inhibitors | actives 3.5% (n = 310,000) | Drosophila S2 Gal4-VP16 UAS-luciferase, luminescence, 20 h | AID 2546;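 also: Gal4-VP16 expression switched on by copper sulfate through the metallothionein promoter; potency is read from the fitted curve at half-maximal effect; nearly all actives have a fitted effect of over 50% in size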
TDP1 cell CPT – growth inhibition of DT40 Tdp1-/-;hTDP1 cells with camptothecin (screen for TDP1 inhibitors); chicken DT40 Tdp1-/-;hTDP1 cells + 20 nM CPT, ATP luminescence, 48 h; Potency, µM (doses to about 46.2 µM), inactives show top-dose activity change, negative = growth inhibition, hits mostly inhibitors; actives 12% (n = 420,000); also: potency is read from the fitted curve at half-maximal effect; nearly all actives have a fitted effect of over 55% in size
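Chicken DT40 Tdp1-/- cells complemented with human TDP1, 400 cells/well, exposed to compounds plus 20 nM camptothecin for at least 48 h at 37 C; viability read as ATP content by CellTiter-Glo luminescence.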
LDHA inh – LDHA (human) enzyme inhibition; actives 0.15% (n = 480,000); purified LDHA, NADH/diaphorase-resazurin fluorescence; hits give low values; AID 1347041; P00338; activity change, % (values are at about 110 or 230 µM); in the data active = activity change below about -30%; inconclusive = mostly about -25% to -30%;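 also: plate controls were DMSO wells for no effect and wells without enzyme for full effect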
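Human LDH5 at 2 nM final in Tris HCl pH 7.4 with 0.06 mM NADH and 0.2 mM pyruvate, reacted 5 minutes at room temperature. Remaining NADH coupled via diaphorase/resazurin; resorufin fluorescence read at 0 and 20 minutes, normalized to enzyme-free and DMSO wells.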
The depositor's hits bear a star; u = inconclusive; x = no result shown; ! = a repeat was not active; [ ] = another dose, or the depositor's remark. Unless noted, calls follow the shape of the dose curve; as a rule, active = well fitted curve in the direction sought with a large enough effect; inconclusive = small, poorly fitted or top-dose-only effect, or another doubt; inactive = no such curve, though single readings can be large; an effect the other way counts as inactive or inconclusive. Unless noted, % is scaled to controls: 0 for no effect and ±100 for the full control effect.

SMILES | DT40 TDP1 no CPT | IL-1B inflam inh | RORg inh | VP16 counter | TDP1 cell CPT | LDHA inh
Cc1ccc(Cl)cc1NC(=O)c1nnn(Cc2ccccc2)c1N | u | x | x | x | u | -16
O=C(O)c1ccc(O)cn1 | x | x | x | x | x | 29
CC(C)(C)N(Cc1ccccc1)C(=O)COC(=O)c1ccc(N2CCCC2=O)cc1 | 16µM* | -8 | x | x | u | -4
CCc1nnsc1C(=O)N(C)Cc1cccc(Cl)c1Cl | x | x | x | x | x | 5
Cc1nc2ccc(Cl)cc2cc1C(=O)N1CCN(CC(=O)N2CCCCC2C)CC1 (stereo not drawn) | x | x | x | x | x | 3
COC(=O)c1ccc(Cn2nnc3c(=O)[nH]c(C4CCN(S(=O)(=O)c5cc(C)ccc5C)CC4)nc32)cc1 | u | 18 | 16% | u | 23µM* | -1
CCc1cccc(N=c2c([N+](=O)[O-])nn(-c3ccc(Cl)cc3)n2O)c1 | u | 5 | -3% | -4% | 21µM* | 9
CCCOc1ccc(CNC(=O)Cn2cc3c(n2)-c2c(oc(C(=O)N4CCOCC4)c2C)CC3)cc1 | 23µM* | x | x | x | u | 23
CCCCN(C(=O)CCn1c(=O)oc2ccccc21)c1ccccc1 | u | -5 | 8% | 1% | 18µM* | -2
CC(C)c1ccc2oc(-c3ccc(N)cc3O)nc2c1 | x | x | x | x | x | 4
COCc1nnc(NC(=O)Cn2ccc3c(Cl)cccc32)s1 | x | x | x | x | x | -7
Cc1ccc(S(=O)(=O)N2CCOCC2)cc1C(=O)N1CC(C)OC(C)C1 (stereo not drawn) | -14% | 0 | x | x | -10% | -11
CCc1nn(CCCC(=O)NCc2ccccc2Br)c(=O)c2cc3occc3n12 | u | -8 | -28% | u | u | 1
CC(=NC1CC1)c1c(-c2ccccc2)[nH]n(-c2nc3ccccc3s2)c1=O | 22µM* | x | 1.3µM* | u | u | 3
COc1ccc(NC(=O)COc2ccc(/C=C/c3cccc[n+]3C)cc2OC)cc1 | -10% | -16 | -21% | -4% | 0% | -12
Cc1ccc(S(=O)(=O)NCc2ccccc2)cc1C(=O)N1CC(C)CC(C)C1 (stereo not drawn) | 18µM* | 7 | x | x | u | 1
COc1ccc(-c2c(C)nn3c2NC(=O)CCC3=O)cc1S(=O)(=O)Nc1ccccc1F | x | x | x | x | x | -4
CCOc1ccccc1C(=O)Nn1c(C2CCC2)nc2ccccc2c1=O | 23µM* | 16 | -1% | 0% | 9.2µM* | -1
OC(COC(c1ccc(Cl)cc1)c1ccc(Cl)cc1)CN1CCN(c2ccccn2)CC1 (stereo not drawn) | 16µM* | -84* | 9% | -3% | u | -4
O=C(COC(=O)c1cccs1)c1ccc(OCc2ccccc2)cc1 | x | x | x | x | x | 7
Cc1ccccc1OCC(=O)Nc1ccc2nc(SCC(=O)N3CCc4ccccc43)sc2c1 | -1% | x | x | x | -5% | -5
Cc1ccc(C(=O)CSc2nnnn2C)cc1C | x | x | x | x | x | -5
N#Cc1nc(C2CC2)oc1N1CCN(Cc2cccc(Cl)c2)CC1 | x | x | x | x | x | 2
COc1ccc(Nc2nc3nonc3nc2N2CCCCC2)cc1 | -17% | -4 | u | 4% | -2% | -3
COc1ccc(OC)c(NC(=O)C23CC4CC(C2)CC(n2cnc(Br)n2)(C4)C3)c1 | 10µM* | 3 | -5% | 2% | 11µM* | 1
SMILES | DT40 TDP1 no CPT | IL-1B inflam inh | RORg inh | VP16 counter | TDP1 cell CPT | LDHA inh
Cc1cccc(NC(=O)Cn2nc(-c3ccccc3)c3cnc4ccccc4c32)c1 | -45% | x | x | x | 16µM* | -8
CC(=O)c1ccc(N=C2C(=O)Nc3ccccc32)cc1 | 13µM* | -8 | -16% | 2% | u | -1
CCc1ccc(C(N)CC(=O)OC)cc1 (stereo not drawn) | x | x | x | x | x | -4
CCCCOc1ccc(C(=O)N/C(=C\c2ccc(Br)cc2)C(=O)NC2CCCCC2)cc1 | u | x | x | x | 5.2µM* | -11
O=C(Nc1ccccc1C(F)(F)F)C12CC3CC(CC(Cl)(C3)C1)C2 | x | x | x | x | x | 6
O=C(CSc1nnnn1-c1ccc(F)cc1)NNC(=O)c1ccco1 | 2% | -7 | 10% | 1% | 8% | -3
CN(C(=S)NC(=O)CCCOc1ccc(Cl)cc1Cl)c1ccccc1 | 16µM* | -4 | 5.6µM* | -77% | u | -1
CCc1ccccc1Nc1nn2c(=O)c3ccc(C(=O)NCCCOC(C)C)cc3nc2s1 | u | x | x | x | u | -16
Oc1[nH]c(=S)sc1C=C1N=c2ccccc2=N1 | -25% | x | -14% | 16% | -2% | -25
CC(C)[C@@H]1CC[C@@H](C)c2c(-c3ccccc3)n[nH]c21 | u | 35 | 16µM* | u | u | 2
CS(=O)(=O)c1ccccc1C(=O)N(CCC1=CCCCC1)c1c(N)n(Cc2ccccc2)c(=O)[nH]c1=O | u | -5 | x | x | 29µM* | -3
CCCNc1c(NC(=O)CC(=O)OC)c(=O)oc2ccccc12 | x | x | x | x | x | -2
CCc1noc(C)c1C(=O)Nc1sc2c(c1C#N)CCC(CC)C2 (stereo not drawn) | x | x | x | x | x | 4
O=C(O)CCC(CNS(=O)(=O)c1ccc(Cl)cc1)C(F)(F)F (stereo not drawn) | x | x | x | x | x | 1
COc1ccc(-c2c([C@H]3[C@H]4C=CC[C@@H](C)[C@@H]4C(=O)N3Cc3ccccc3)ccc3ccccc23)cc1 | 10µM* | -10 | 16% | -14% | 10µM* | 0
CC(C)c1ccccc1NC(=O)Nc1nc(C(N)Cc2ccc(C(F)(F)F)cc2)cs1 (stereo not drawn) | 23µM* | -18 | x | x | 13µM* | -16
COc1ccc(C)cc1C(=O)NCCc1c[nH]c2ccccc12 | x | x | x | x | x | -4
O=c1c2cnn(-c3ccccc3)c2nc(-c2cccs2)n1-c1cccc(Cl)c1 | 9.2µM* | -2 | 42% | -4% | 15µM* | -4
COC(=O)[C@@H](NC(=O)Nc1ccc2oc(-c3cccnc3)nc2c1)C(C)C | x | x | x | x | x | 5
CC(C)=NOc1cc(NC(=O)CCl)cc([N+](=O)[O-])c1 | 4.1µM* | -100* | 10µM* | 7.1µM* | 3.7µM* | 3
Oc1cccnc1Sc1cccc(C(F)(F)F)c1 | u | 12 | x | x | -40% | 1
